Measured values published in PubChem BioAssay (NCATS).
Where “and” joins values, the source holds several entries; their conditions need not be identical. Identical values can stand only once. Results filed as inconclusive are left out. Entries that show only a call come without a potency. Values without a mark were called inactive. Calls of active or inactive are those of the source. The call rests on the fitted dose curve; in most records, active means well fitted curve in the direction sought with a large enough effect; inconclusive means small, poorly fitted or top-dose-only effect, or another doubt; inactive means no such curve, though single readings can be large; an effect the other way counts as inactive or inconclusive.

Key:
[1] = target: Cellular tumor antigen p53 (Homo sapiens) (UniProt P04637); test: Primary qHTS for small molecule compounds that upregulate eGFP-tagged delta133p53alpha (in N-terminal) cells. (AID 2060322); settings: NCI-H358 eGFP-delta133p53alpha fluorescence, 24 h; activation: stronger effect = higher value; further: nearly all actives have a fitted effect of over 75% in size; further: potency means the concentration at half of the fitted maximal effect; on activation: series mostly up to about 56 µM
How it was run: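 NCI-H358 cells pre-induced 24 h with 10 ng/ml doxycycline to express N-terminal eGFP-delta133p53alpha, then dosed 24 h at 37C without doxycycline; fixed, Hoechst-stained, GFP intensity by laser scanning cytometry, normalized to DMSO (0%) and 57.5 uM 5-azacytidine (100%).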

[2] = target: Aldehyde dehydrogenase, mitochondrial (Homo sapiens) (UniProt P05091); test: qHTS for Inhibitors of the Aldehyde Dehydrogenase Family (ALDH2) Primary screen (AID 2061308); further: nearly all actives have a fitted effect of over 55% in size
[3] = target: Retinaldehyde dehydrogenase 3 (Homo sapiens) (UniProt P47895); test: qHTS for Inhibitors of the Aldehyde Dehydrogenase Family (ALDH1A3) Validation screen (AID 2061312); further: nearly all actives have a fitted effect of over 45% in size
[4] = target: Retinaldehyde dehydrogenase 3 (Homo sapiens) (UniProt P47895); test: qHTS for Inhibitors of the Aldehyde Dehydrogenase Family (ALDH1A3) Primary screen (AID 2061315)
[5] = BET inhibitor-based combinations targeting novel dependencies in MECOM-rearranged (r) AML: SET-2 cell line (AID 2202231); settings: SET-2 AML cells viability, CellTiter-Glo luminescence, 48 h; viability: stronger effect = lower value, concentration not given here; further: nearly all actives have a fitted effect of over 35% in size; further: potency means the concentration at half of the fitted maximal effect
How it was run: (§1)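 500 cells/well; 11-pt dose curve; 48 h, standard incubator; CellTiter-Glo luminescence after 15 min RT; DMSO/empty-well normalization; AUC plus Z-AUC (mean-centered within each line).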

[6] = BET inhibitor-based combinations targeting novel dependencies in MECOM-rearranged (r) AML: MV-4-11 cell line (AID 2202233); further: nearly all actives have a fitted effect of over 45% in size; further: potency means the concentration at half of the fitted maximal effect
How it was run: (§2)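 Cells were plated at 500 per well and exposed to each drug across an 11-point dose range for 48 hr at standard incubator conditions. Viability was read by CellTiter-Glo luminescence, and activity was expressed as AUC and per-cell-line Z-transformed AUC.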

[7] = BET inhibitor-based combinations targeting novel dependencies in MECOM-rearranged (r) AML: HNT-34 cell line (AID 2202234); further: nearly all actives have a fitted effect of over 35% in size; further: potency means the concentration at half of the fitted maximal effect
How it was run: as §2

[8] = BET inhibitor-based combinations targeting novel dependencies in MECOM-rearranged (r) AML: UCSD-AML1 cell line (AID 2202235); further: nearly all actives have a fitted effect of over 40% in size; further: potency means the concentration at half of the fitted maximal effect
How it was run: as §2

[9] = BET inhibitor-based combinations targeting novel dependencies in MECOM-rearranged (r) AML: AML-191 cell line (AID 2202236; further: nearly all actives have a fitted effect of over 35% in size; further: potency means the concentration at half of the fitted maximal effect)
How it was run: as §1

[10] = BET inhibitor-based combinations targeting novel dependencies in MECOM-rearranged (r) AML: OCI-AML3 cell line (AID 2202232); settings: Potency: OCI-AML3 viability; further: nearly all actives have a fitted effect of over 35% in size; further: potency means the concentration at half of the fitted maximal effect
How it was run: as §1

[11] = BET inhibitor-based combinations targeting novel dependencies in MECOM-rearranged (r) AML: AML-194 cell line (AID 2202237; further: nearly all actives have a fitted effect of over 40% in size; further: potency means the concentration at half of the fitted maximal effect)
How it was run: as §1

Sequence of Cellular tumor antigen p53 (Homo sapiens) (P04637 whole entry, looked up): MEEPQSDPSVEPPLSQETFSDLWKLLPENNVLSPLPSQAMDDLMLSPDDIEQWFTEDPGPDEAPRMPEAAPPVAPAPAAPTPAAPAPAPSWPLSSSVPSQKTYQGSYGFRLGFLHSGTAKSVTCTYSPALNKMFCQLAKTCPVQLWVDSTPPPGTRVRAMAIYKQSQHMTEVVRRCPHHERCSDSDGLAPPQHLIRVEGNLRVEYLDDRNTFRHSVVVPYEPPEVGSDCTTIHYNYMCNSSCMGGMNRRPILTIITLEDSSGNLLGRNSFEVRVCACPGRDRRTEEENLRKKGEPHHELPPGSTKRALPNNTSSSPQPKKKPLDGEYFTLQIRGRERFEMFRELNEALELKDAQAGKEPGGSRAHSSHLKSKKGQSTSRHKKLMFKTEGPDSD

| Compound | activation [1] | Potency [2] | Potency [3] | Potency [4] | viability [5] | Potency [6] | Potency [7] | Potency [8] | Potency [9] | Potency [10] | Potency [1] | Potency [5] | Potency [11] |
| --- | --- | --- | --- | --- | --- | --- | --- | --- | --- | --- | --- | --- | --- |
| CCNC(=O)CCC/C=C\C[C@@H]1[C@@H](/C=C/C(O)CCc2ccccc2)[C@@H](O)C[C@@H]1O (some centres undefined) | -11.9% | inactive | inactive | inactive | 121% | inactive | inactive | inactive | inactive | – | – | – | – |
| CCCCNc1ncc(-c2ccc(CN3CCOCC3)cn2)c(NC2CCC(O)CC2)n1 (centres undefined) | -4.77% | inactive | inactive | inactive | 114% | 144 nM (active) | – | 8110 nM (active) | – | 1150 nM (active) | – | – | – |
| CC(C)C[C@H](NC(=O)[C@H](Cc1ccccc1)NC(=O)c1cnccn1)B(O)O | – | inactive | inactive | inactive | – | 13.2 nM (active) | 14.8 nM (active) | 18.6 nM (active) | 18.6 nM (active) | 10.5 nM (active) | 968 nM (active) and 379 nM (active) | 16.6 nM (active) | 20.9 nM (active) |
| CCO[C@@H]1OC(=O)C[C@@H]1NC(=O)[C@@H]1CCCN1C(=O)[C@@H](NC(=O)c1ccc(N)c(Cl)c1)C(C)(C)C | -7.64% | inactive | inactive | inactive | 112% | inactive | inactive | inactive | – | – | – | – | – |
| COc1ccc(CCC(=O)Nc2nc3ccc(Cl)cc3s2)cc1OC | 9.8% and 1.91% | inactive | inactive | inactive | 120% | inactive | – | inactive | inactive | inactive | – | – | inactive |
| Cc1nnc(C(C)C)n1C1CC2CCC(C1)N2CC[C@H](NC(=O)C1CCC(F)(F)CC1)c1ccccc1 (some centres undefined) | -6.68% | inactive | inactive | inactive | 113% | – | inactive | inactive | inactive | inactive | – | – | inactive |
| COc1ccc(-n2nc(C(N)=O)c3c2C(=O)N(c2ccc(N4CCCCC4=O)cc2)CC3)cc1 | 22.9% and -7.16% | inactive | inactive | inactive | 101% | inactive | – | – | inactive | inactive | – | – | inactive |
| CN1CCN(Cc2ccc(NC(=O)Nc3ccc(Oc4cc(NC(=O)C5CC5)ncn4)cc3)cc2C(F)(F)F)CC1 | – | inactive | inactive | inactive | – | 3.7 nM (active) | 46.8 nM (active) | 372 nM (active) | 590 nM (active) | 372 nM (active) | 968 nM (active) | 742 nM (active) | 833 nM (active) |
| COCCN1CCN(Cc2ccc(-c3n[nH]c4c3C(=O)c3c(NC(=O)NN5CCOCC5)cccc3-4)cc2)CC1 | – | inactive | inactive | inactive | – | 26.3 nM (active) | 166 nM (active) | 148 nM (active) | 186 nM (active) | 166 nM (active) | 75.7 nM (active) | 417 nM (active) | 332 nM (active) |
| CC(C)(C)c1cc(C(=O)O)c(NC(=O)Nc2ccc3[nH]ncc3c2)s1 | 7.87% and -13.8% | inactive | inactive | inactive | 118% | 18600 nM (active) | inactive | inactive | inactive | inactive | – | – | inactive |
| O=C(c1ccc(NS(=O)(=O)c2cccc3cccnc23)cc1)N1CCN(CC2CC2)CC1 | -3.34% | inactive | inactive | inactive | 115% | inactive | inactive | inactive | inactive | inactive | – | – | inactive |
| CCCN1CCN(c2ccc(C(=O)NC3(C(=O)NCC#N)CCCCC3)cc2)CC1 | -6.68% | inactive | inactive | inactive | 102% | inactive | inactive | inactive | inactive | – | – | – | inactive |
| CC(C)(OCc1nn(Cc2ccccc2)c2ccccc12)C(=O)O | -10.7% and 1.91% | inactive | inactive | inactive | 104% | – | inactive | inactive | inactive | inactive | – | – | inactive |
| COc1ccc(-n2c(SCCCN3C(=O)c4cccc5cccc(c45)C3=O)nnc2-c2ccncc2)cc1 | -13.4% | inactive | inactive | inactive | 102% | – | inactive | inactive | inactive | inactive | – | – | inactive |
| C#CC[C@H](c1nc2cc(Cl)ccc2c(=O)n1Nc1ccccc1)N(CCCN)C(=O)c1cccc(Cl)c1F | – | inactive | inactive | inactive | – | – | 372 nM (active) | 1050 nM (active) | 3320 nM (active) | 590 nM (active) | 4780 nM (active) | 10500 nM (active) | 3320 nM (active) |
